Rows were chosen to be rich in hits. Some 7.3% of all compounds tested hit in one or more screens of this group.
ELG1 genotoxic: genotoxicity induction in ELG1-luciferase HEK293T cells. HEK293T ELG1-luciferase reporter, luminescence, 16 h. Potency, µM (doses to about 46 µM), for the others: at the highest dose activity change, positive = activation, most hits filed as activators. 330,000 compounds, 1.3% hits; also: % of control where 0% means no effect; nearly all actives have a fitted effect of over 60% in size
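After overnight (16 hr) compound treatment at 37 °C, ELG1-luciferase HEK293T cells were lysed with ONE-Glo; luminescence quantified 30 min later at room temperature.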
KinaseGlo FLuc: blocks Kinase-Glo luciferase, a counter-screen artifact | Potency, µM (series often up to 38.3 µM), without a hit: at the highest dose activity change, negative = inhibition, actives largely listed as inhibitors | 200,000 compounds, 0.28% hits | Q27757 | Kinase-Glo luciferase, ATP luminescence, 8 min; also: % is scaled to controls: 0 for no effect and ±100 for the full control effect; nearly all actives have a fitted effect of over 60% in size
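Recombinant Kinase-Glo luciferase, 10 uM ATP (linear range), luciferin; imidazole pH 7.2 / KCl / MgCl2 / Tween / BSA buffer; 8 min RT; luminescence.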
Rab9 prom act: activators of Rab9 promoter; Huh7 Rab9 promoter-luciferase reporter, luminescence, 24 h; Potency, µM (top dose mostly 9.22 µM), for the others: at the highest dose activation, negative = inhibition, most hits filed as activators; 320,000 compounds, 2.8% hits; AID 485297; also: % of control where 0% means no effect; nearly all actives have a fitted effect of over 60% in size
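Cell-based reporter: Huh7 stable for Rab9 promoter-driven luciferase, plated in reduced-serum medium with 10% FBS at 1500 cells/well, compound-treated 24 h at 37 °C, luminescence read after 10 min reagent.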
NPC1 promoter act: NPC1 promoter activation; Huh7 NPC1 promoter luciferase reporter, 24 h; 320,000 compounds, 2.4% hits; Potency, µM (series often up to 9.22 µM), for the others: top-dose activation, actives largely listed as activators; also: % of control where 0% means no effect; nearly all actives have a fitted effect of over 60% in size
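Stable NPC1-promoter luciferase Huh7 line; cpd (DMSO) 24 h, 37 °C, 5% CO2; Amplite luciferase reagent 10 min RT; luminescence readout. qHTS format.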
FLuc counter: counter-screen for miR-21 project: firefly luciferase inhibitors or activators | purified FLuc, Km substrates, luminescence inhibition | 360,000 compounds, 6.9% hits | Potency, µM (highest dose often 57.5 µM), inactives show at the highest dose activity change, negative = inhibition, actives largely listed as inhibitors | P08659 | AID 588342;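 also: plate controls were vehicle for no effect and reference inhibitor for full effect; nearly all actives have a fitted effect of over 55% in size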
Target sequence (P08659 whole entry, looked up): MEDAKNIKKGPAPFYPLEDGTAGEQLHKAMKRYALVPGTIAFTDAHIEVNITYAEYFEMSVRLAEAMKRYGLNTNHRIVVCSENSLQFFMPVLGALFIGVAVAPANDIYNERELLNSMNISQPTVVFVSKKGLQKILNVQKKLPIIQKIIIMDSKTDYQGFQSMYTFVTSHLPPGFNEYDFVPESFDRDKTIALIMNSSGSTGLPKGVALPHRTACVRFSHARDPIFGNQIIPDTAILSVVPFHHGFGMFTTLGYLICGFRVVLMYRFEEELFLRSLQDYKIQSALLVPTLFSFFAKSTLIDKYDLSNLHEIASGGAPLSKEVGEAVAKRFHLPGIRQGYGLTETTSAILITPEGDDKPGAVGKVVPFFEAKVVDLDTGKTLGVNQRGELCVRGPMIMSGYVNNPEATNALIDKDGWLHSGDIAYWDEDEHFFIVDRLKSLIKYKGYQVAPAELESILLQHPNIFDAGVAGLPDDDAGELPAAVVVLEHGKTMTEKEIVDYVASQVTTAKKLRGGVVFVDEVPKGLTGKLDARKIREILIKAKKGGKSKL
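Biochemical qHTS of compounds, final roughly 60 µM downward over six points, against 10 nM purified firefly luciferase using Km concentrations of substrates (10 uM D-luciferin, 10 uM ATP) in Tris acetate pH 7.5 buffer; luminescence output.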
SMN2 splice up: enhancers of SMN2 splice variant expression | HEK293 SMN2-luciferase splicing reporter, luminescence, 30-36 h | Potency, µM (highest dose often 46.1 µM), without a hit: at the highest dose activity change, positive = activation, hits mostly activators | 210,000 compounds, 2.8% hits | AID 1458; also: % of control where 0% means no effect; nearly all actives have a fitted effect of over 55% in size
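qHTS luciferase splicing reporter: luminescence rises when SMN2 exon 7 is included in transfected HEK293 cells. Compound exposure lasted 30-36 h at 37C, with 4.5 mM final sodium butyrate as control, followed by a ONE-Glo read.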
Active calls of the source: *; u = inconclusive; x = no result given; [ ] = remark or other dose. Calls follow the shape of the dose curve; as a rule, active = well fitted curve in the direction sought with a large enough effect; inconclusive = small, poorly fitted or top-dose-only effect, or another doubt; inactive = no such curve, though single readings can be large; an effect the other way counts as inactive or inconclusive. Potency is read from the fitted curve at half-maximal effect.

SMILES | ELG1 genotoxic | KinaseGlo FLuc | Rab9 prom act | NPC1 promoter act | FLuc counter | SMN2 splice up
Nc1ccc(C(=O)OCc2nc3cc4ccccc4cc3[nH]2)cc1 | -5.7% | -1.4% | 14.9% | 0.6% | u | u
Cc1ccc(CNc2ccc3c(c2)OCO3)cc1 | x | -18.0% | x | x | 23.9µM* | -38.6%
CC(=O)Nc1ccc(S(=O)(=O)N2CCC(n3c(C(F)(F)F)nc4cccnc43)CC2)cc1 | x | x | x | x | 1.8% | x
COCCn1c(=O)c(-c2cn(C)c3ccccc23)nc2cnc(Oc3ccc(OC)cc3)nc21 | x | -2.0% | x | x | x | -1.4%
CCC(=O)Nc1cccc(-c2nnc(-c3cccc(NC(=O)CC)c3)o2)c1 | -6.0% | 3.6% | -3.2% | 0.7% | u | -19.1%
Cc1cccc(C)c1Nc1nnc(SCC(=O)NCc2cccs2)s1 | -1.2% | 4.1% | -1.6% | 3.4% | -0.4% | 5.0%
CCCCCC(=O)N/N=C/c1ccc([N+](=O)[O-])o1 | x | x | -0.1% | 6.4% | -2.4% | x
N#Cc1ccc(C(=O)NC2=NCCS2)cc1 | 15.6% | x | u | u | u | x
CC(=O)c1cccc(NC(=O)COC(=O)c2ccc3c(c2)OCO3)c1 | 2.2% | x | -1.5% | 1.1% | 3.4% | x
O=C(CSc1ncc(S(=O)(=O)c2ccc(Br)cc2)c(=O)[nH]1)NCc1ccc(Cl)cc1 | x | x | x | x | 8.49µM* | 4.5%
COc1ccc(C(=O)Nc2ccc(OC)c(OC)c2)cc1 | u | -10.0% | u | u | 12µM* | 11.2µM*
COc1cccc(CNC(=O)CSc2c3c(nc4ccc(Cl)cc24)CCCC3)c1OC | x | x | x | x | 3.5% | 2.6%
O=C(O)c1cc(-c2ccc(O)cc2)nc2ccccc12 | 3.0% | -3.6% | -2.2% | 0.4% | u | -5.4%
N#CCSc1ccc(-c2nc3ccccc3[nH]2)cn1 | u | u | u | u | 12µM* | u
Cc1ccc(NC(=O)CC2CCCC2)c(Br)c1 | u | x | u | u | 15.1µM* | x
O=C(Nc1cccnc1)c1cc(-c2ccccc2)on1 | 1.6% | -8.9% | -7.5% | 0.7% | 4.78µM* | -0.3%
O=C1/C(=C/c2ccc([N+](=O)[O-])cc2)CCC1C1CCCC1 (centres undefined) | 13.4% | x | -0.8%[1.84 µM] | -6.5% | 0.757µM* | x
COc1ccc(Nc2oc(COc3cccc(C)c3)nc2C#N)cc1 | 16.4µM* | -2.4% | u | u | 5.36µM* | 18.7%
COc1ccc(-c2cc(C(=O)Nc3nc4ccccc4s3)c3ccccc3n2)cc1OC | -3.7% | -3.5% | -0.5% | -1.7% | 16.9µM* | -34.5%
CCc1c(C)[nH]n(-c2nc(-c3ccccc3)cs2)c1=O | 4.5% | -2.8% | 2.7% | 7.9% | u | -23.9%
CCCn1c(SC2C(=O)CC(C)(C)CC2=O)nc2c1c(=O)n(C)c(=O)n2C | 2.4% | 1.7% | 6.6% | -7.8% | 1.0% | -8.3%
COc1ccc(OCc2cc(C(=O)NC(C)Cc3cnccn3)no2)c(Cl)c1 (centres undefined) | u | x | u | u | 19µM* | x
CC(=O)c1ccc(N=Nc2ccc(N(C)C)cc2)cc1 | u | u | 0.398µM* | 0.562µM* | 0.301µM* | 14.0%
Cc1ccc2c(C)c(C(=O)N(C)C(C)c3ccon3)oc2c1C (centres undefined) | u | x | 3.16µM* | u | 15.1µM* | x
COc1ccc(C(=O)COC(=O)c2cccc(NC(=O)c3ccc(OC)c(OC)c3)c2)cc1 | x | x | x | x | 0.601µM* | -1.7%
SMILES | ELG1 genotoxic | KinaseGlo FLuc | Rab9 prom act | NPC1 promoter act | FLuc counter | SMN2 splice up
Cc1nn(C)cc1CN(C)C(=O)c1cc(-c2ccccc2)nc2ccc(Br)cc12 | -12.4% | 2.2% | 14.8% | 2.4% | 21.3µM* | -11.1%
O=C(CSc1nc2c(c(=O)[nH]1)CCCC2)Nc1ccccc1C(F)(F)F | x | x | x | x | -1.2% | x
Nc1ccc2oc(-c3ccc4nc[nH]c4c3)nc2c1 | u | -15.9% | u | u | 1.9µM* | 12.6µM*
Cc1cccc(C)c1OCc1cc(C(=O)N2CCC(c3ccccc3)CC2)no1 | 22.9% | x | u | u | u | x
Nc1c(C(=O)Nc2ccc3c(c2)OCCO3)nnn1Cc1ccc(Cl)cc1 | u | x | 0.891µM* | 2.24µM* | u | x
CCCCCNCCCCC | x | x | x | x | x | -3.4%
